PubChem BioAssay (Tox21)
Several values for one entry are separate records, joined by “and”; a condition that tells them apart may be missing. Equal values may be shown once. Results filed as inconclusive are left out. Where a call stands in place of a potency, no number is given. Some compounds were tested as several samples or in several runs, with calls that do not always agree. Activity calls are given as the source filed them. Unless noted, calls follow the shape of the full dose curve.

How the values were obtained:
[1] = qHTS assay to identify small molecule agonists of the vitamin D receptor (VDR) signaling pathway - cell viability counter screen (AID 743224; active = well fitted curve in the direction sought with a large enough effect in the repeat runs; an effect the other way counts as inactive or inconclusive; also: nearly all actives have a fitted effect of over 50% in size); conditions: VDR-bla HEK293T viability, CellTiter-Glo luminescence, 16 h; series mostly up to 62.6 µM
How it was run: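 Here cell health was gauged by luminescent ATP detection (CellTiter-Glo, 30 min RT) in VDR-bla cells that had been incubated with test compounds for 16 h at 37C and 5% CO2.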

[2] = qHTS assay to identify small molecule antagonists of the vitamin D receptor (VDR) signaling pathway - cell viability counter screen (AID 743225; active = well fitted curve in the direction sought with a large enough effect in the repeat runs; an effect the other way counts as inactive or inconclusive; also: nearly all actives have a fitted effect of over 50% in size); conditions: VDR-bla HEK293T viability, CellTiter-Glo luminescence, 16 h; series mostly up to 61 µM
How it was run: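 VDR-bla HEK 293T cells, 4 h pre-incubation at 37C, then compound plus 1-alpha,25-dihydroxyvitamin D3 (3 nM final) for 16 h. After the beta-lactamase FRET read, CellTiter-Glo was added to the same wells; luminescence after 30 min at room temperature.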

[3] = qHTS assay to identify small molecule agonists of the NFkB signaling pathway (AID 1159509; active = well fitted curve in the direction sought with a large enough effect in the signal ratio in the repeat runs, not every such curve was filed as active; the % refers to the signal ratio); conditions: NFkB-bla ME-180 cells, beta-lactamase FRET ratio, 5 h; series mostly up to 61 µM
How it was run: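 NFkB-bla ME-180 cells with a beta-lactamase reporter under an NF-kB response element were plated overnight, treated with compounds in DMSO for 5 hr at 37 C, then loaded with FRET substrate for 1.5 hr at room temperature.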

[4] = qHTS assay to identify small molecule agonists of the NFkB signaling pathway - cell viability counter screen (AID 1159515); conditions: NFkB-bla ME-180 viability, CellTiter-Glo luminescence, 5 h; series mostly up to 61 µM; also: nearly all actives have a fitted effect of over 55% in size
How it was run: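 5 hr compound treatment of NFkB-bla ME-180 cells (2,000/well, seeded overnight beforehand), followed by reporter substrate for 1.5 hr. CellTiter-Glo added afterward; luminescence after 30 min RT.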

[5] = qHTS assay to identify small molecule agonists of the endoplasmic reticulum stress response signaling pathway - cell viability counter screen (AID 1159517); conditions: ESRE-bla HeLa viability, CellTiter-Glo luminescence, 5 h; series mostly up to 61 µM;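 also: HeLa cells carrying an ER stress response element beta-lactamase reporter; nearly all actives have a fitted effect of over 50% in size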
How it was run: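 Cells, HeLa ESRE-bla; density, 1,500/well; dosing, 5 hr at 37 C, 5% CO2; readout, CellTiter-Glo luminescence after 30 min RT.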

[6] = qHTS assay to identify small molecule antagonists of the retinoid-related orphan receptor gamma (ROR-gamma) signaling pathway - cell viability counter screen (AID 1159520; active = well fitted curve in the direction sought with a large enough effect in the repeat runs; an effect the other way counts as inactive or inconclusive; also: nearly all actives have a fitted effect of over 50% in size); conditions: Tet-on RORgamma CHO cells viability, ATP luminescence, 16 h; series mostly up to 92.4 µM
How it was run: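 Cytotoxicity was read from cellular ATP (CellTiter-Glo luminescence) after 16 hr at 37 C with 1 uM doxycycline induction. The inducer was added 2 hr after compound transfer to Tet-on ROR gamma CHO cells.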

[7] = target: Nuclear receptor ROR-gamma (Homo sapiens) (UniProt P51449); assay: qHTS assay to identify small molecule antagonists of the retinoid-related orphan receptor gamma (ROR-gamma) signaling pathway (AID 1159521; active = well fitted curve in the direction sought with a large enough effect in the repeat runs; an effect the other way counts as inactive or inconclusive; also: nearly all actives have a fitted effect of over 50% in size; also: potency is read from the fitted curve at half-maximal effect); conditions: Tet-on RORgamma CHO cells, RORE-luciferase, 16 h; series mostly up to 92.4 µM
How it was run: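 Tet-on RORγ CHO cells carrying a ROR response element–luciferase reporter were pretreated with compounds for 2 h, then induced with 1 uM (final) doxycycline hyclate for 16 h at 37 C. Antagonism was read as decreased ONE-Glo luminescence.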

[8] = qHTS assay to identify small molecule agonists of the AP-1 signaling pathway - cell viability counter screen (AID 1159525); conditions: ME-180 AP-1-bla cells viability, ATP luminescence, 5 h; series mostly up to 76.8 µM; also: nearly all actives have a fitted effect of over 55% in size
How it was run: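 Luminescent ATP readout (Cell Titer Glo, 30 min RT), normalised to DMSO and tetra n-octyl ammonium bromide controls. Cells were ME-180 AP-1-bla in 0.5% dialyzed FBS Opti-MEM, with a 5 h, 37 °C compound exposure.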

[9] = qHTS assay to identify small molecule agonists of the AP-1 signaling pathway (AID 1159526); conditions: ME-180 (cervical carcinoma) AP-1-bla reporter, beta-lactamase FRET ratio, 5 h; series mostly up to 76.8 µM; also: potency is read from the fitted curve at half-maximal effect
[10] = qHTS assay to identify small molecule agonists of the endoplasmic reticulum stress response signaling pathway (AID 1159516; active = well fitted activation curve with a large enough effect in the signal ratio in the repeat runs, not every such curve was filed as active; the % refers to the signal ratio); conditions: ESRE-bla HeLa, ER stress beta-lactamase reporter, 5 h; series mostly up to 61 µM
How it was run: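 Reporter HeLa cells (ESRE-beta-lactamase) underwent 5 hr compound incubation at 37 C and 5% CO2 in quantitative HTS format. Detection followed 2 hr of FRET substrate loading at room temperature.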

SMILES | Potency [1] | outcome [2] | outcome [3] | outcome [4] | outcome [5] | outcome [6] | Potency [7] | outcome [8] | Potency [9] | outcome [10]
COc1cc(-c2ccc(N)c(OC)c2)ccc1N | inactive | inactive | inactive | inactive | inactive | inactive | inactive | inactive | inactive | –
CCCCCCCCCCCCCCCCCC(=O)O | inactive | inactive | inactive | inactive | inactive | inactive | – | inactive | inactive | inactive
[N-]=[N+]=CC(=O)OC[C@H](N)C(=O)O | inactive | inactive | inactive | inactive | inactive | inactive | inactive | inactive | inactive | inactive
O=[N+]([O-])c1ccc(Cl)cc1 | inactive | inactive | inactive | inactive | inactive | inactive | inactive | inactive | inactive | inactive
C[C@]12CC[C@H](O)CC1=CC[C@@H]1[C@@H]2CC[C@]2(C)C(=O)CC[C@@H]12 | inactive | inactive | – | inactive | inactive | inactive | 24.4 µM (active) and 24.3 µM (active) | inactive | inactive | inactive
CCOc1ccc(N)cc1 | inactive | inactive | inactive | inactive | inactive | inactive | inactive | inactive | inactive | inactive
C=CCN=C=S | inactive | inactive | inactive | inactive | inactive | inactive | inactive | inactive | inactive | inactive
COS(=O)(=O)OC | inactive | inactive | inactive | inactive | inactive | inactive | inactive | inactive | inactive | inactive
COP(=S)(OC)SCN1C(=O)c2ccccc2C1=O | inactive | inactive | inactive | inactive | inactive | inactive | – | inactive | inactive | inactive
O=C(O)Cc1ccccc1 | inactive | inactive | inactive | inactive | inactive | inactive | inactive | inactive | inactive | inactive
CNC(=O)O/N=C/C(C)(C)S(C)=O (configuration not stated) | inactive | inactive | inactive | inactive | inactive | inactive | inactive | inactive | inactive | inactive
CC(C)CCCCCCOC(=O)c1ccccc1C(=O)OCCCCCCC(C)C | inactive | inactive | inactive | inactive | inactive | inactive | – | inactive | inactive | inactive
CCCOC(=O)c1ccccc1C(=O)OCCC | inactive | inactive | inactive | inactive | inactive | inactive | inactive | inactive | inactive | inactive
C=CC#N | inactive | inactive | inactive | inactive | inactive | inactive | inactive | inactive | inactive | inactive
COP(=S)(OC)Oc1ccc(SC)c(C)c1 | inactive | inactive | inactive | inactive | inactive | inactive | inactive | inactive | inactive | inactive
CNCC(O)c1ccc(O)cc1 (configuration not stated) | inactive | inactive | inactive | inactive | inactive | inactive | inactive | inactive | inactive | inactive

SMILES | Potency [1] | outcome [2] | outcome [3] | outcome [4] | outcome [5] | outcome [6] | Potency [7] | outcome [8] | Potency [9] | outcome [10]
N#Cc1ccccn1 | inactive | inactive | inactive | inactive | inactive | inactive | inactive | inactive | inactive | inactive
ClCCOCCCl | inactive | inactive | inactive | inactive | inactive | inactive | inactive | inactive | inactive | inactive
COC(=O)Nc1cccc(OC(=O)Nc2cccc(C)c2)c1 | inactive | inactive | inactive | inactive | inactive | inactive | inactive | inactive | inactive | inactive
O=[N+]([O-])c1cc([As](=O)(O)O)ccc1O | inactive | inactive | inactive | inactive | inactive | inactive | inactive | inactive | inactive | inactive
Sc1ccccc1 | inactive | inactive | inactive | inactive | inactive | inactive | inactive | inactive | 49.7 µM (active) and inactive | inactive
O=C(O)CCCc1ccc(N(CCCl)CCCl)cc1 | inactive | inactive | inactive | inactive | inactive | – | – | inactive | inactive | inactive
O=C(O)COc1ccccc1 | inactive | inactive | inactive | inactive | inactive | inactive | – | inactive | inactive | inactive
Nc1cccc(Cl)c1 | inactive | inactive | inactive | inactive | inactive | inactive | inactive | inactive | inactive | inactive
O=S(=O)(O)OOS(=O)(=O)O | inactive | inactive | inactive | inactive | inactive | inactive | inactive | inactive | inactive | inactive
C=CC(=O)OCC(CC)CCCC (configuration not stated) | inactive | inactive | inactive | inactive | inactive | inactive | inactive | inactive | inactive | inactive
N#Cc1cccc(C#N)c1 | inactive | inactive | inactive | inactive | inactive | inactive | inactive | inactive | inactive | inactive
OCCCCO | inactive | inactive | inactive | inactive | inactive | inactive | inactive | inactive | inactive | inactive
ClC(Cl)c1ccccc1 | inactive | inactive | inactive | inactive | inactive | inactive | inactive | inactive | inactive | inactive
CN(C)CCC#N | inactive | inactive | inactive | inactive | inactive | inactive | inactive | inactive | inactive | inactive
O=C(O)c1cc(Oc2ccc(C(F)(F)F)cc2Cl)ccc1[N+](=O)[O-] | inactive | inactive | inactive | inactive | inactive | inactive | inactive | inactive | inactive | inactive
